Assay outcomes from PubChem BioAssay.
Most compounds without a hit are left out; they make up all but 15% or so of the library.
Gal4-VP16 FLuc = inhibits Gal4-VP16 luciferase reporter, ROR gamma counter-screen; Drosophila S2 Gal4-VP16 UAS-luciferase, luminescence, 20 h; Potency, µM (titrated, usually from 53.6 µM), for inactives: top-dose activity, negative = inhibition, usual class: inhibitors; hit rate 3.5% among 310,000; AID 2546;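 note: Gal4-VP16 expression switched on by copper sulfate through the metallothionein promoter; nearly all actives have a fitted effect of over 50% in size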
RORgamma inh = inhibitors of mouse ROR gamma transcriptional activity; P51450; Drosophila S2 Gal4-RORgamma UAS-luciferase reporter, 20 h; Potency, µM (doses to about 53.6 µM), for inactives: at the top dose activity change, negative = inhibition, most hits filed as inhibitors; hit rate 5.4% among 310,000; AID 2551; note: nearly all actives have a fitted effect of over 60% in size
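A Gal4/UAS one-hybrid system in insect cells: metallothionein-promoter Gal4–ROR gamma fusion plus Photinus luciferase reporter. Copper sulfate 700 uM final, 20 hr ambient incubation, luminescent detection after 10 min with reagent.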
ELG1 DNA repair = inhibitors of ELG1-dependent DNA repair in HEK293T cells | HEK293T ELG1-luciferase reporter, luminescence, 16 h; DNA damage induced by 5-fluorouridine | Potency, µM (titrated, usually from 46.1 µM), inactives show at the highest dose activity change, negative = inhibition, most hits filed as inhibitors | hit rate 2.3% among 330,000; note: nearly all actives have a fitted effect of over 55% in size
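Step one: seed 2,000 cells per well. Step two: pin-transfer compound or DMSO alongside 5-fluorouridine. Step three: incubate 16 hr, 37 °C, 5% CO2. Step four: add ONE-Glo, wait 30 min, read luminescence.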
12-LOX inh = ALOX12 (human) lipoxygenase inhibition | purified 12hLO, xylenol orange hydroperoxide absorbance | Potency, µM (top dose mostly 108 µM), without a hit: top-dose activity change, negative = inhibition, actives largely listed as inhibitors | hit rate 1.1% among 580,000 | AID 1671190
Target sequence (P18054 whole entry, looked up): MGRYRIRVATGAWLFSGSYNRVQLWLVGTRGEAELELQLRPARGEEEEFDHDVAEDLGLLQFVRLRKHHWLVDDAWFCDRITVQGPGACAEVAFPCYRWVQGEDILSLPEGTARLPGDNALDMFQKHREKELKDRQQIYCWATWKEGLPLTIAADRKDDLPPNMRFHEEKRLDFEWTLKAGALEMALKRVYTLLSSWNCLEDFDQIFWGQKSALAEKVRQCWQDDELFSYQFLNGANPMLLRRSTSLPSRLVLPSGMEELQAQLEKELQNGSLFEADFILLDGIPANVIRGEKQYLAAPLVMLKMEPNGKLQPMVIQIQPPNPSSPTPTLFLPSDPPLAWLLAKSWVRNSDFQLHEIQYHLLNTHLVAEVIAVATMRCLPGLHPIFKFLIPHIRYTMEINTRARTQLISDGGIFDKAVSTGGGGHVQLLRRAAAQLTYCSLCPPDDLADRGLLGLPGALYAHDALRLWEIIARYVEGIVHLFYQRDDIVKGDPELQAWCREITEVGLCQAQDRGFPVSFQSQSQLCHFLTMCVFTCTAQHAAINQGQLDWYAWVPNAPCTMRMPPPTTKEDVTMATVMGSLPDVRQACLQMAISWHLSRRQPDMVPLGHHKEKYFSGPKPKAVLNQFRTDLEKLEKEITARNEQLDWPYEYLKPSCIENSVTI
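Hydroperoxide product was detected by ferrous iron/xylenol orange as the 573 to 405 nm absorbance ratio. Arachidonic acid at 40 uM (final) was turned over for 30 min at room temperature by 150 nM human 12hLO, pH 7.0 Hepes buffer, after 15 min compound preincubation.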
DT40 TDP1 no CPT = qHTS for Inhibitors of human tyrosyl-DNA phosphodiesterase 1 (TDP1): qHTS in cells in absence of CPT; DT40 Tdp1-/- hTDP1 cells, no CPT, ATP luminescence, 48 h; Potency, µM (highest dose often 46.2 µM), for the others: at the top dose activity change, negative = growth inhibition, most hits filed as inhibitors; hit rate 15% among 420,000; AID 686978, 2013; note: nearly all actives have a fitted effect of over 55% in size
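Luminescent ATP content (CellTiter-Glo) served as the growth readout. Knockout chicken DT40 cells expressing human TDP1 were exposed to compounds without camptothecin for a minimum 48 hr at 37 °C.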
TDP1 cell CPT = DT40-hTDP1 cell growth loss with CPT; chicken DT40 Tdp1-/-;hTDP1 cells + 20 nM CPT, ATP luminescence, 48 h; Potency, µM (top dose mostly 46.2 µM), for inactives: at the top dose activity change, negative = growth inhibition, most hits filed as inhibitors; hit rate 12% among 420,000; AID 686979; note: nearly all actives have a fitted effect of over 55% in size
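Chicken DT40 Tdp1-/- cells stably complemented with human TDP1 were seeded at 400 cells/well in medium containing 20 nM camptothecin, exposed to pin-transferred compounds, and grown at 37 °C for at least 48 hr. Viability was read as ATP luminescence.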
The depositor's hits bear a star; ? = inconclusive; . = no result given; [ ] = dose if it differs, or a comment. Calls come from the whole dose curve; as a rule, active = well fitted curve in the direction sought with a large enough effect; inconclusive = small, poorly fitted or top-dose-only effect, or another doubt; inactive = no such curve, though single readings can be large; an effect the other way counts as inactive or inconclusive. % is set by controls: 0 for no effect and ±100 for the full control effect; potency is the fitted concentration of half-maximal effect.

SMILES	Gal4-VP16 FLuc	RORgamma inh	ELG1 DNA repair	12-LOX inh	DT40 TDP1 no CPT	TDP1 cell CPT
COc1cccc(C(=O)N2CCn3c(nnc3-c3ccccc3)C2)c1	.	.	.	1.2%[176 µM]	.	.
COc1cc(C#Cc2c(-c3cncn3C)n(C)c3ccc(Br)cc23)cc(OC)c1	.	.	9.2µM*	-17.0%	18.4µM*	?
Cc1ccc(COC(=O)c2nnn(-c3ccccc3)c2C)c(C)c1	.	.	.	2.2%	.	.
COc1cccc(-c2cccc(-c3nc(C4CCOCC4)nn3CCO)c2)c1	.	.	.	21.7%	.	.
CCCCOc1ccc(CN=C(N)N)cc1Cl	-0.2%	7.5%	?	0.0%	1.46µM*	2.31µM*
N#Cc1ccc(C23CC4(C2)[C@H](CN(Cc2ccc(-c5ccccc5)cc2)[C@@H]4c2ccccc2)C3c2ccc(Cl)nc2)cc1 (stereo partly drawn)	4.9%	0.3%	0.0%	-29.1%	?	?
CC(C)c1ccc(Nc2nnc(SCC(=O)Nc3ncc(S(=O)(=O)c4ccc([N+](=O)[O-])cc4)s3)s2)cc1	-4.0%	10µM*	?	-7.4%	?	?
COc1ccc(NC(=O)Cn2ccn(-c3ccc(OC)cc3)c2=O)cc1	.	.	.	5.3%	.	.
CC(=O)Nc1ccc(/C(C)=N/Nc2nc(Nc3ccccc3)nc(N3CCOCC3)n2)cc1	?	10µM*	6.51µM*	-1.7%	7.31µM*	5.17µM*
COc1c(C)cc(C(O)c2ncc(-c3ccccc3C(F)(F)F)[nH]2)cc1C (stereo not drawn)	.	.	.	0.7%	?	?
COc1cc2c(cc1NC(=O)CC1SC(N3CCCC3)=NC1=O)oc1ccccc12 (stereo not drawn)	1.8%	16.2%	?	9.5%	20.6µM*	?
Cc1sc(NC(=O)CN2CCCC2)nc1-c1ccc2c(c1)CCN2C(=O)c1cccc(F)c1	?	11.2µM*	?	4.0%	16.4µM*	?
O=C(Cc1ccccc1[N+](=O)[O-])NCCCc1ccccc1	-3.5%	0.224µM*	4.0%	15.7%	?	16.4µM*
COc1ccc(N(CC(=O)NCc2ccc(Cl)cc2)S(=O)(=O)c2c(C)nn(C)c2C)cc1	1.8%	14.5%	1.6%	39.8µM*	-27.1%	?
Cc1ccccc1-c1nc(CN2CCC(C(=O)NCCc3ccccc3)CC2)c(C)o1	.	.	.	0.0%	20.6µM*	14.6µM*
CC(NC(=O)c1ccc2c(c1)NC(=O)CS2)c1ccc2c(c1)OCO2 (stereo not drawn)	.	.	.	14.1µM*	.	.
CN(CCNC(=O)NC1CCCC(C(F)(F)F)C1)Cc1ccccc1 (stereo not drawn)	.	.	.	-4.3%	.	.
COc1ccc(OCCNC(=O)C2(C)CCN2Cc2ccc(SC)cc2)cc1 (stereo not drawn)	.	.	.	?	16.4µM*	?
CCCCc1cnc2c(c1SCC(N)=O)c(=O)n(C)c(=O)n2C	.	.	.	-2.2%	.	.
O=C(CSc1nnc2n(C3CCCC3)c(=O)c3ccccc3n12)N1CCCCCC1	5.8%	-14.2%	?	-10.7%	23.1µM*	20.6µM*
COc1cccc(CNS(=O)(=O)c2ccc3c(c2)CCN3C(=O)C2CC2)c1	1.3%	34.1%	?	-22.8%	?	?
CSCc1noc(CNC(=O)c2cn(CCN)nn2)n1	.	.	.	22.2%	.	.
CC(=O)Oc1ccc(C2=Cc3ccc(OC(C)=O)cc3OC2C)cc1 (stereo not drawn)	.	.	.	-10.7%	11.6µM*	18.4µM*
C=CCSc1nc2c(c(=O)[nH]c(=O)n2C)n1CCCC	.	.	.	-25.5%	.	.
CCc1ccccc1S(=O)(=O)N1CCCC(Cn2c(C3CC3)nc3cccnc32)C1 (stereo not drawn)	.	.	.	24.4%	.	.
SMILES	Gal4-VP16 FLuc	RORgamma inh	ELG1 DNA repair	12-LOX inh	DT40 TDP1 no CPT	TDP1 cell CPT
C#CCn1cc(C=C2C(=O)c3ccccc3C2=O)c2ccccc21	-2.7%	?	?	-15.8%	20.6µM*	23.1µM*
CN(C)C(=O)c1cccnc1OC1CCN(C(=O)c2ccc(F)c(F)c2)C1 (stereo not drawn)	.	.	.	20.4%	.	.
CCN(CCN(C)C)C(=O)C1CCN(S(=O)(=O)c2c(C)noc2/C=C/c2ccccc2F)CC1	?	?	13.6%	?	4.61µM*	2.91µM*
O=C(c1ccc(-n2cccc2)cc1)N1CCN(S(=O)(=O)c2cc(F)ccc2F)CC1	.	.	.	-0.8%	.	.
Cc1oc(-c2ccccc2Cl)nc1CS(=O)(=O)CC(=O)NCc1ccc(F)cc1	.	.	.	?	18.4µM*	?
Cc1ccc(CNS(=O)(=O)c2ccc(CCC(=O)O)cc2)cc1	.	.	.	-7.9%	.	.
Cc1cccc(CN2CCN(C(c3ccccc3)c3ccc(Cl)cc3)CC2)c1 (stereo not drawn)	?	?	0.3%	?	7.31µM*	?
Cc1cccc(N2C(=O)CC(Sc3ncn[nH]3)C2=O)c1 (stereo not drawn)	-11.3%[10 µM]	12.6µM*	-1.2%	-0.2%	1.84µM*	1.84µM*
O=C(CCl)Nc1ncc(S(=O)(=O)c2ccc([N+](=O)[O-])cc2)s1	.	.	9.6%	?	16.4µM*	29.1µM*
CCNC(=S)N/N=C/c1ccc(OCC(=O)Nc2ccc(OC)cc2)c(OC)c1	?	4.47µM*	?	18.2%	?	?
COc1cccc(-c2nc3nc(C)cc(C)n3c2NC2CCCC2)c1	.	.	.	21.3%	?	?
COc1ccc(CN=C2NC(=O)CC(C(=O)Nc3cc(C)cc(C)c3)S2)cc1 (stereo not drawn)	-2.3%	?	-2.0%	24.1%	5.8%	7.6%
COc1ccccc1CCNC(=O)CSc1nc(Cl)nc2nc[nH]c12	.	.	.	3.5%	.	.
O=C(CCl)c1ccc2[nH]c(=O)oc2c1	3.0%	-2.4%	5.7%	?	3.26µM*	2.59µM*
CCOc1c(CN)cccc1OC	.	.	.	4.1%	.	.
COc1ccc(N2CCN(C(=O)c3cn(C4CCCCC4)c(=O)c4c3c3ccccc3n4C)CC2)cc1	.	.	.	5.3%	20.6µM*	23.1µM*
CC(NC(=O)CCCN1C(=O)CCn2nc(-c3cn(C)c4ccccc34)cc21)c1ccccc1 (stereo not drawn)	.	.	.	-29.6%	23.1µM*	?
